Assay results published in the supplement of paper PMC10127200.
Where a name gives a salt, the structure may show the parent alone.

Columns and labels:
Experiment in all cases: Euclidean distance of Cell Painting phenotypic profile (signed KS, 77 features) to DMSO centroid (dimensionless distance); 5 or 10 uM (library dependent); higher = stronger phenotypic change vs DMSO (phenoactivity)
Conditions in all cases: 48 h
[1] = tested on: 786-O
Method in brief: (§1)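 Phenoactivity is defined as the Euclidean distance from a compound profile to the median vehicle profile. Each profile comprised 77 Harmony features, scored as signed Kolmogorov-Smirnov statistics versus same-plate vehicle wells, then plate-position corrected, correlation-weighted and replicate-averaged at the top dose. Five cancer lines and one healthy fibroblast line were exposed to library compounds for 48 h at 10 or 5 uM (0.1% DMSO final).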

[2] = tested on: A549
Method in brief: as §1

[3] = tested on: DU145
Method in brief: as §1

[4] = tested on: FB
Method in brief: as §1

[5] = tested on: HEPG2
Method in brief: as §1

[6] = tested on: OVCAR4
Method in brief: as §1

Compound	Euclidean distance [1]	Euclidean distance [2]	Euclidean distance [3]	Euclidean distance [4]	Euclidean distance [5]	Euclidean distance [6]
Cc1cccc(CC(=O)N2CCc3c2ccc(-c2cn(C)c4ncnc(N)c24)c3F)n1	1.25	2.13	1.84	1.96	1.24	1.35
Cc1cc(C(=O)NOCCO)c(Nc2ccc(I)cc2F)n(C)c1=O	2.89	2.95	2.82	4.35	1.48	1.72
CC[C@H]1OC(=O)[C@H](C)[C@@H](O[C@H]2C[C@@](C)(OC)[C@@H](O)[C@H](C)O2)[C@H](C)[C@@H](O[C@@H]2O[C@H](C)C[C@H](N(C)C)[C@H]2O)[C@](C)(O)C[C@@H](C)C(=O)[C@H](C)[C@H]2OC(=O)O[C@@]21C [Erythromycin Cyclocarbonate]	1.11	1.33	0.736	0.984	1.01	0.912
COc1ccc2[nH]cc(CCNC(C)=O)c2c1 [Melatonin]	0.969	0.391	0.808	0.749	0.681	0.982
C[C@H]1[C@H](NC(=O)/C(=N\OC(C)(C)C(=O)O)c2csc(N)n2)C(=O)N1S(=O)(=O)O [Aztreonam]	1.13	0.951	1.05	1.15	0.888	1.53
CN1CCN(CCOc2cc(OC3CCOCC3)c3c(Nc4c(Cl)ccc5c4OCO5)ncnc3c2)CC1 [Saracatinib (AZD0530)]	3.22	3.83	1.78	3.97	1.98	3.34
C=CC(=O)Nc1cc2c(Nc3ccc(F)c(Cl)c3)ncnc2cc1OCCCN1CCOCC1 [Canertinib (CI-1033)]	1.57	2.51	1.4	1.25	0.69	2.05
COc1cc2c(cc1OC)[C@@H](Cc1cc(OC)c(OC)c(OC)c1)[N+](C)(CCCOC(=O)CC/C=C/CCC(=O)OCCC[N+]1(C)CCc3cc(OC)c(OC)cc3[C@H]1Cc1cc(OC)c(OC)c(OC)c1)CC2 (some centres not stated) [Mivacurium chloride]	0.861	1	0.929	1.3	0.442	1.25
C[C@H](Oc1cc(-c2cnn(C3CCNCC3)c2)cnc1N)c1c(Cl)ccc(F)c1Cl [(S)-crizotinib]	3.79	3.26	2.55	4.85	3.67	2.78
CC[C@H](C)C(=O)O[C@H]1C[C@H](O)C=C2C=C[C@H](C)[C@H](CC[C@@H](O)C[C@@H](O)CC(=O)O)[C@H]21 [Pravastatin sodium]	0.813	0.763	0.709	0.425	0.254	0.778
CC(C)/N=c1\cc2n(-c3ccc(Cl)cc3)c3ccccc3nc-2cc1Nc1ccc(Cl)cc1 [Clofazimine]	1.02	1.1	0.808	1.7	0.662	1.05
Nc1ccccc1NC(=O)c1ccc(CNC(=O)OCc2cccnc2)cc1 [Entinostat (MS-275)]	3.47	2.57	2.22	3.25	2.93	2.57
CN1CCOC(c2ccccc2)c2ccccc2C1 (configuration not stated) [Nefopam HCl]	1.21	0.668	0.813	1.07	0.77	1.29
O=c1sn(-c2cccc3ccccc23)c(=O)n1Cc1ccccc1 [Tideglusib]	0.967	0.321	0.768	0.656	0.456	1.14
Cc1ccc(S(=O)(=O)n2c(N)nc3ccccc32)cc1 [ML130 (Nodinitib-1)]	0.771	1.13	0.862	0.77	1.18	0.774
CC[C@H]1[C@@H](O)[C@@H]2[C@H](CC[C@]3(C)[C@@H]([C@H](C)CCC(=O)O)CC[C@@H]23)[C@@]2(C)CC[C@@H](O)C[C@@H]12 [Obeticholic Acid]	0.797	0.614	0.878	0.944	0.851	0.844
CC(C)(C)CC(C)(C)c1ccc(OCCOCC[N+](C)(C)Cc2ccccc2)cc1 [Benzethonium Chloride]	3.02	2.7	2.15	1.82	2.43	2.37
Cc1ccc(-c2ncc(Cl)cc2-c2ccc(S(C)(=O)=O)cc2)cn1 [Etoricoxib]	0.705	0.64	0.802	1.09	0.559	0.802
CN1CCN(CC/C=C2/c3ccccc3Sc3ccc(S(=O)(=O)N(C)C)cc32)CC1 [Thiothixene]	2.81	2.33	2.21	2.69	3.3	2.03
COc1ncc(-c2ccc3nccc(-c4ccnnc4)c3c2)cc1NS(=O)(=O)c1ccc(F)cc1F	4.98	3.16	2.84	3.96	2.53	3.04
CNCC[C@@H](Oc1ccccc1C)c1ccccc1 [Atomoxetine HCl]	1.37	1.23	0.627	0.866	0.422	1.22
Cc1ccc(C(=O)N(CCCN)[C@@H](c2oc3cc(Cl)ccc3c(=O)c2Cc2ccccc2)C(C)C)cc1	3.9	3.16	3.86	2.4	2.19	3.2
COC(=O)Nc1nc2cc(C(=O)c3ccc(F)cc3)ccc2[nH]1 [Flubendazole]	2.74	2.91	3.24	2.46	2.16	3.1
NC[C@@H]1O[C@H](O[C@H]2[C@@H](O)[C@H](O[C@@H]3[C@@H](O)[C@H](N)C[C@H](N)[C@H]3O[C@H]3O[C@H](CO)[C@@H](O)[C@H](O)[C@H]3N)O[C@@H]2CO)[C@H](N)[C@@H](O)[C@@H]1O [Paromomycin Sulfate]	1.05	1.06	0.88	1.2	0.817	1

Compound	Euclidean distance [1]	Euclidean distance [2]	Euclidean distance [3]	Euclidean distance [4]	Euclidean distance [5]	Euclidean distance [6]
O=c1ccc2cc3ccoc3cc2o1 [Psoralen]	1.35	0.643	0.873	1.16	1.17	1.04
N#CC1(c2ccc(NC(=O)c3cccnc3NCc3ccncc3)cc2)CCCC1 [Apatinib]	0.955	1.12	0.92	2.3	1.34	0.799
Cc1coc2c1C(=O)C(=O)c1c-2ccc2c1CCCC2(C)C [Tanshinone IIA]	1.26	2.73	0.982	1.04	1.54	1.36
CN[C@@H]1[C@H](O)[C@H](NC)[C@H]2O[C@@]3(O)C(=O)C[C@@H](C)O[C@H]3O[C@@H]2[C@H]1O [Spectinomycin 2HCl]	1.1	0.735	0.979	1.48	0.555	0.972
Cc1cc(C)cc(NC(=O)Cc2ccc(OC(C)(C)C(=O)O)cc2)c1 [Efaproxiral Sodium]	1.04	0.727	0.774	0.966	0.587	0.981
C[C@@H](O)[C@@H]1NC(=O)[C@H](CCCCN)NC(=O)[C@@H](Cc2c[nH]c3ccccc23)NC(=O)[C@H](Cc2ccccc2)NC(=O)[C@@H](NC(=O)[C@H](N)Cc2ccccc2)CSSC[C@@H](C(=O)N[C@H](CO)[C@@H](C)O)NC1=O [Octreotide Acetate]	1.6	1.39	1.08	0.734	0.782	1.45
OCc1ccc(-c2ccc(-c3ccc(CO)s3)o2)s1	2.79	2.26	1.44	2.66	4.78	5.04
C=CC(=O)Nc1cc(Nc2nccc(-c3cn(C4CC4)c4ccccc34)n2)c(OC)cc1N(C)CCN(C)C	5.66	5.01	3.44	2.32	2.67	1.92
N#CCC1(n2cc(-c3ncnc4[nH]ccc34)cn2)CN(C2CCN(C(=O)c3ccnc(C(F)(F)F)c3F)CC2)C1	1.27	1.05	1.46	1.34	0.742	1.05
O=C(CCCN1CC=C(n2c(=O)[nH]c3ccccc32)CC1)c1ccc(F)cc1 [Droperidol]	1.34	0.569	0.766	0.888	0.689	0.73
O=C(Nc1ccccc1Br)N[C@@H]1CCN(c2ccc(C(F)(F)F)cn2)C1	0.896	0.999	0.688	0.9	0.544	1.21
COc1cccc(Nc2c(C(N)=O)cnc3c(C)cc(S(=O)(=O)c4cccc(C(=O)N(C)C)c4)cc23)c1	1.2	0.89	1.05	1.95	1.19	1.48
CN1C(C(=O)Nc2ccccn2)=C(O)c2sccc2S1(=O)=O [Tenoxicam]	0.866	1.16	1.02	0.733	2.05	1.22
Cc1ccc(C(C)C)c(O)c1 [Thymol]	0.798	1.8	1.2	0.901	0.572	1.46
Nc1cccc2c1CN(C1CCC(=O)NC1=O)C2=O (configuration not stated) [Lenalidomide (CC-5013)]	1.74	1.2	0.79	1.03	0.639	1.15
O=C(O)/C=C/c1ccc(O)c(O)c1 [Caffeic Acid]	0.946	0.603	1.61	0.961	0.639	1.23
O=C(Nc1nc2cccc(-c3ccc(CN4CCS(=O)(=O)CC4)cc3)n2n1)C1CC1 [Filgotinib (GLPG0634)]	0.844	0.922	1.29	1.45	2.21	1.22
FC(F)(F)c1ccc(/C=C/c2nc(COc3ccc(CCCCn4ccnn4)cc3)co2)cc1 [Mubritinib (TAK 165)]	0.614	1.76	1.4	1.61	1.89	1.42
COc1cc(F)c(C(C)C)cc1-c1ccc(C(F)(F)F)cc1CN1C(=O)O[C@H](c2cc(C(F)(F)F)cc(C(F)(F)F)c2)[C@@H]1C [Anacetrapib (MK-0859)]	0.703	0.903	1.12	0.869	1.84	0.709
CCCCC1OC(=O)c2ccccc21 (configuration not stated) [3-n-Butylphathlide]	1.36	0.948	0.834	1.38	0.575	1.15
CCCCCCCCCCCCCCCCOc1nc2ccc(C)cc2c(=O)o1 [Cetilistat]	1	1.33	0.996	0.737	0.864	0.764
CCC(=O)O[C@]1(C(=O)CCl)[C@@H](C)C[C@H]2[C@@H]3CCC4=CC(=O)C=C[C@]4(C)[C@@]3(F)[C@@H](O)C[C@@]21C [Clobetasol propionate]	1.31	2.17	2.55	2.08	0.79	1.96
CS(=O)(=O)N1CCc2c(-c3cnc(N)nc3)nc(N3CCOCC3)nc21	1.32	2.54	0.984	2.13	0.817	2.01
